Among all 65,000 compounds or so, about 100 (0.15%) were called active.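 Rule for the calls: active = inhibition above about 50% (limit read from the data); inconclusive = inhibition over screen mean plus 3 SD, below that limit; inactive = the rest.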 The list comes from a sample in which actives are over-represented; it also holds similar structures and randomly drawn compounds.
biological target: Dual specificity protein phosphatase 1 (Homo sapiens) (UniProt P28562); assay: MKP-1 phosphatase inhibitors, primary screen, biochemical, in vitro (AID 374); details: recombinant MKP-1, OMFP hydrolysis fluorescence; stronger effect = higher value;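 compounds tested at a single concentration somewhere between 10 and 100 µM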;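 note: 0% = DMSO max control wells and 100% = wells with enzyme stopped by NaOH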
Sequence (P28562 whole entry, looked up): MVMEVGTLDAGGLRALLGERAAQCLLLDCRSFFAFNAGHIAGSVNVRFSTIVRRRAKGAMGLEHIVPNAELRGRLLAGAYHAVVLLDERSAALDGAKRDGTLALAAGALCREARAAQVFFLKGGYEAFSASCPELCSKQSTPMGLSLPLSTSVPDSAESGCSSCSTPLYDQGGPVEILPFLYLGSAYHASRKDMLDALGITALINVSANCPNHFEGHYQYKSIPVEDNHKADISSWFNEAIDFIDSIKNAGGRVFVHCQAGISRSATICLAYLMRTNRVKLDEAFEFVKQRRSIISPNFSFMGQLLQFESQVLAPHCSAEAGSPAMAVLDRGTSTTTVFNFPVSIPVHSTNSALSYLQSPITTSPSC

inhibition, active:
O=C(CSc1nc2[nH]ncc2c(=O)n1-c1ccccc1)N1CCCc2ccccc21 50.2%
Cc1ccc(Nc2nc(CSc3nnnn3-c3ccccc3)cc(=O)[nH]2)cc1 53.9%
COC(=O)C1=C(C)NC2=C(C(=O)c3ccccc32)C1c1ccc(-c2ccc(C(=O)O)cc2)o1 (centres undefined) 56%
CCCCNC(=O)CSc1nnc(-c2ccco2)n1C 93.8%

inhibition, inactive:
Cn1c(C(=O)NCCN2CCc3ccccc3C2)cc2c(=O)[nH]c3ccccc3c21 31%
COc1ccc(-n2ncc3c(N4CCc5ccccc54)ncnc32)cc1 -0.04%
Fc1ccc(OCc2nn3c(Cn4nnc5ccccc54)nnc3s2)cc1 17.2%
Cc1nnc(NC(=O)CSc2nccn2-c2cccc(C)c2C)s1 -0.12%
CC(CCc1ccccc1)NC(=O)c1ccc(Br)o1 (centres undefined) 9.59%
O=C(Nc1cccnc1)c1noc2c1CCCCC2 -9.22%
O=C(O)CSCNC(=O)CC12CC3CC(CC(C3)C1)C2 -17.4%
CSC1=NCCN1C(=O)c1ccc(S(=O)(=O)N2CCOCC2)cc1 -8.44%
COc1cccc(-n2c(Cc3cc(=O)[nH]c(=O)[nH]3)nnc2SCC(=O)Nc2ccccc2)c1 6.14%
O=C(NCC(F)(F)F)Nc1nnc(C(F)(F)F)s1 -9.86%
CCSC(C)CC1C/C(=N/O)c2c(C)noc2C1 (centres undefined) 12.5%
CCCCCCn1c(CN2CCCCC2)nc2c1c(=O)n(C)c(=O)n2C 3.15%
Cn1c(C(=O)N2CCC(C(N)=O)CC2)cc2c(=O)n(C)c3ccccc3c21 8.99%
Cc1nc2ccccc2cc1O -1.94%
CCN(CC(=O)Nc1ccc2c(c1)OCCO2)Cc1cc(=O)oc2cc(C)c(C)cc12 12.7%
COc1ccc(S(=O)(=O)N2CCCC2)c(C)c1C 2.42%
CCC1CCCCN1CCCNC(=O)Cn1nc(-c2ccccc2)ccc1=O (centres undefined) 0.39%
CC(=O)N(CN1C(=O)C2CC=CCC2C1=O)c1cccc(Cl)c1 (centres undefined) 4.23%
CCO/C([O-])=N/c1c[n+](N2CCOCC2)no1 -14.5%
CCOc1cccc(NC(=O)C2CCCN(S(=O)(=O)c3ccc(OC)cc3)C2)c1 (centres undefined) -15.6%
CCN1C(=O)CS/C1=N\c1nccs1 2.24%
CCOCCCNC(=O)c1c[nH]c2cc(C)ccc2c1=O 7.4%
CN1c2ccccc2-c2nc3ccccc3n2C1c1ccco1 (centres undefined) -25.5%
O=S1(=O)CC(NCc2ccccc2)C(Nc2ccc(Cl)cc2)C1 (centres undefined) -10.7%
CCOc1ccc(NC(=O)Nc2ccc(N(C)C(C)=O)cc2)cc1 6.8%
Cn1c(SCC(=O)c2cccs2)nnc1-c1ccco1 0.18%
COCCCNC(=O)CSc1nc2ccc(N3CCOCC3)cc2c(=O)n1CCc1ccccc1 25.1%
COc1ccccc1NC(=O)C1=C(C)NC2=C(C(=O)CCC2)C1c1ccc(C)o1 (centres undefined) 11.7%
O=C(Nc1ccccc1)N(Cc1cccnc1)Cc1ccco1 19.6%
CCCN1C(=O)C(NS(=O)(=O)c2ccc(N)cc2)(C(F)(F)F)C(C(=O)OC)=C1C (centres undefined) 7.02%
Cc1ccc(-c2noc(CCC(=O)Nc3ccccc3N3CCN(C)CC3)n2)cc1 -3.7%
CC(C)COC(=O)c1ccc(NC(=O)C2C3C=CC(C3)C2C(=O)O)cc1 (centres undefined) 23.6%
CN1C(=O)c2ccc(NC(=O)C3CCCCC3)cc2C1=O 16.2%
CCOC(=O)CN1C(=O)C(O)(CC(=O)c2ccccn2)c2ccccc21 (centres undefined) -1.14%
Cc1ccc(CNC(=O)C2CCCN(S(C)(=O)=O)C2)cc1 (centres undefined) 4.5%
COCCCn1c(CCC(=O)O)ccc1-c1ccc(F)cc1 33.1%
COc1ccc(S(=O)(=O)Nc2ccc(S(=O)(=O)N3CCCCC3)cc2)cc1OC -11.3%
Cc1nc(-c2ccc(NC(=O)c3cccs3)cc2)cs1 -3.52%
CCN(CC(=O)NC(C)C)C(=O)CCNC(=O)c1ccc(Cl)cc1 24.3%
CCOC(=O)N1CCN(C(=O)c2ccc(CN(c3ccc(C)c(C)c3)S(C)(=O)=O)cc2)CC1 6.83%
CCOc1ccc(C(=O)NC2CCN(S(=O)(=O)CC)CC2)cc1 -10.3%
CC1=NC2(CCCc3c2no[n+]3[O-])N(O)C1(C)C (centres undefined) 10.4%
Cn1cc(S(=O)(=O)N2CCC(Cc3ccccc3)CC2)c(=O)n(C)c1=O 13.6%
CCOC(=O)C1CCCN(C(=O)c2cncc(Br)c2)C1 (centres undefined) -1.24%
CN(C)CCCn1c(N)c(C#N)c2nc(C#N)c(C#N)nc21 2.01%
COc1ccc(OC)c2sc(NC(=O)C3COc4ccccc4O3)nc12 (centres undefined) 10.2%
CCOC(=O)N1CCN(C(=O)CN(c2ccc(C)c(C)c2)S(=O)(=O)c2ccccc2)CC1 12.6%
O=S(=O)(c1cccs1)N1CCc2ccccc2C1 1.16%
Cc1n[nH]c(C)c1S(=O)(=O)N1CCCC(C(=O)NCC2COc3ccccc3O2)C1 (centres undefined) 2.75%
CC(C)CNC(=O)C1CCCN(S(=O)(=O)c2ccc(-n3cnnn3)cc2)C1 (centres undefined) 10.4%
C=C(C)Cn1c(N2CCCC2)nc2c1c(=O)[nH]c(=O)n2C 4.46%
O=c1c2ccccc2nc(CSc2nnnn2-c2ccccc2)n1-c1ccccc1 11.8%
CCCCOc1ccc(C(=O)NCc2ccco2)cc1 -0.67%
Cc1ccc(-n2nc3c(c2NC(=O)c2ccc4c(c2)OCO4)CSC3)c(C)c1 28.8%
CCCNc1ncnc2sc(C)c(C)c12 6.02%
CCCc1nc(-c2ccccc2O)n(-c2ccccc2)n1 -14.3%
COc1ccc(-c2nnc(SCC(=O)c3ccco3)n2-c2ccccc2)cc1 1.42%
COCCCNC(=O)CCc1nc2cccnc2n1Cc1ccc(OC)cc1 2.57%
COc1ccc2c(CC(=O)Nc3nnc(C4CC4)s3)coc2c1 11.4%
Cc1ccc(C(C(=O)NCc2ccco2)N(CC2CCCO2)C(=O)Cn2nnc3ccccc32)cc1 (centres undefined) 4.86%
COc1ccccc1Nc1nc(N)nc(CN(C)C2CCCCC2)n1 -2.91%
CCOC(=O)c1cc2c(n(-c3ccc(C)cc3)c1=O)CCCC2=O 3.58%
O=C(O)c1ccc(COCC(F)(F)F)cc1 5.73%
CC(=NC1CCN(Cc2ccccc2)CC1)c1c(O)[nH]c(=O)[nH]c1=O -4.49%
Cc1ccc(-c2noc(CSc3nnnn3-c3ccccc3)n2)cc1 0.15%
CCOC(=O)Cn1c(=O)oc2cc(S(=O)(=O)NCC3CCCO3)ccc21 (centres undefined) -10.8%
CC(C)C(C(=O)NC1CCCCC1)N(CC1CCCO1)C(=O)CNS(=O)(=O)c1ccc(F)cc1 (centres undefined) 42%
COc1ccc(C(c2nnnn2Cc2cccs2)N2CCN(c3ccccc3)CC2)cc1OC (centres undefined) -17.2%
COC(=O)C1=C(C)NC(=O)NC1/C=C/c1ccccc1 (centres undefined) -8.21%
CC(=O)Nc1ccc(S(=O)(=O)Nc2nc3n(n2)C(c2ccccc2)CC(=O)N3)cc1 (centres undefined) -6%
CNC(=O)C1CC(=O)N(Cc2ccc3c(c2)OCO3)C(=Nc2ccc(F)cc2)S1 (centres undefined) 4.87%
COc1ccc(S(=O)(=O)N2CCCC(C(=O)Nc3ccc(NC(=O)c4ccccn4)cc3)C2)cc1 (centres undefined) 32.2%
C=CCn1c(COc2ccccc2F)nnc1SCC(=O)N1CC(=O)Nc2ccccc21 2.2%
Cc1cc(N2C(=O)c3ccc(C(=O)NCc4ccccc4)cc3C2=O)no1 6.5%
COC(C)(C)[C@]12CC(O)(C(C)C)ON1[C@H]1CCCCC1N2O (some centres undefined) -23.5%
CC(C)(C)n1c(=O)[nH]c2c(c1=O)CCC2 21.8%
O=C(CCS(=O)(=O)Cc1ccccc1F)NCCCN1CCCCC1 5.21%
COc1cccc(N2CCN(C3CC(=O)N(c4ccc(Cl)cc4)C3=O)CC2)c1 (centres undefined) 9.47%
O=C(NC(=O)c1ccc(Cl)c(Cl)c1)OC1CCS(=O)(=O)C1 (centres undefined) 0.18%
O=C(Cn1nc(Cc2cccnc2)c2ccccc2c1=O)NCC1CCCO1 (centres undefined) -5.72%
COc1cccc2cc(C(=O)N(C)C)c(=O)oc12 -3.65%
Cc1cc(C)c(NC(=O)CS(=O)CC(=O)Nc2cccnc2)c(C)c1 (centres undefined) -12.3%
CC1CCCCN1CC(=O)NCc1ccc2c(c1)OCO2 (centres undefined) 11.8%
Cc1nc2nc3c(cn2n1)C(=O)CC(c1ccccc1)C3 (centres undefined) -8.11%
CC(C)Cn1c(CCC(=O)O)ccc1-c1cccs1 -3.65%
c1csc(CN2CCN(Cc3cccs3)C2c2cccs2)c1 -1.36%
Cc1oc2nc(SCC(=O)NCc3cccnc3)nc(N)c2c1C 32.5%
O=S(=O)(NCCOc1cccc2cccnc12)c1ccc(F)cc1 -4.61%
COc1cccc(N2C(=O)C3CCCN3C2c2ccc(F)cc2)c1 (centres undefined) 7.6%
Cc1cccc(N2C(=O)SC(N(CC(=O)O)c3cccc(C)c3)C2=O)c1 (centres undefined) 11.8%

From PubChem BioAssay AID374 (University of Pittsburgh Molecular Library Screening Center, 2006)
